The list is not random: actives were taken first. Their share in the collection is about 3.2%.
TR SRC2 fluor cs: Total Fluorescence Counterscreen for Inhibitors of the Interaction of Thyroid Hormone Receptor and Steroid Receptor Coregulator 2; TRb/SRC2 Texas Red total fluorescence interference; hit rate 0.29% among 280,000; AID 1479, 2009; Potency, µM (titrated, usually from 106 µM), without a hit: at the highest dose fluorescence change, negative = quenching; active = well fitted curve in either direction with a large enough effect; inconclusive = small, poorly fitted or top-dose-only effect
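Human TRb ligand-binding domain at 0.6 uM with 20 nM Texas Red SRC2 peptide in Tris buffer containing 1 uM T3 and 5% DMSO, incubated with compound 5 h at ambient temperature. Total fluorescence (555/632 nm) calculated as parallel + 2 × perpendicular.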
TRb-SRC2 inh: qHTS for Inhibitors of the Interaction of Thyroid Hormone Receptor and Steroid Receptor Coregulator 2; Thyroid hormone receptor beta (Homo sapiens), P10828; TRbeta-SRC2 peptide binding, fluorescence polarization; receptor liganded with 1 µM T3; hit rate 0.065% among 280,000; Potency, µM (doses to about 106 µM), inactives show at the highest dose activity change, negative = inhibition, hits mostly inhibitors;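 also: plate controls were bound peptide for no effect and peptide without receptor for full effect; nearly all actives have a fitted effect of over 50% in size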
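Compounds were added to 0.6 uM TRb ligand-binding domain and 20 nM Texas Red-labeled SRC2 peptide in Tris buffer containing 1 uM T3, incubated 5 hr at ambient temperature, then read by fluorescence polarization.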
Tau fluor counter: Counterscreen qHTS for Inhibitors of Tau Fibril Formation, Fluorescence Polarization; tau K18 P301L Alexa594 fluorescence, heparin fibrillization; Potency, µM (series often up to 57.7 µM), inactives show top-dose activity change, negative = decrease; hit rate 0.93% among 280,000; also: nearly all actives have a fitted effect of over 55% in size
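Human tau K18 P301L (15 uM unlabeled, 0.24 uM Alexa 594-labeled) in 100 mM sodium acetate pH 7 with 20 uM heparin, 6 hr at 37 C. ThT 30 uM added, 1 hr ambient; Alexa 594 FP and total fluorescence read at 555/632 nm.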
RGS12 GoLoco inh: qHTS Assay for Inhibitors of RGS12 GoLoco Motif Activity (Red Fluorophore); hit rate 0.44% among 230,000; Potency, µM (top dose mostly 61.6 µM), for inactives: at the top dose activity, negative = inhibition, hits mostly inhibitors; AID 880, 2007; Gai1:RGS12 GoLoco peptide FP, rhodamine, 10 min; active = well fitted inhibition curve with a large enough effect, not every such curve was filed as active; inactive = no such curve, though single readings can be large or run the other way; also: nearly all actives have a fitted effect of over 30% in size
Target sequence (P63096 whole entry, looked up): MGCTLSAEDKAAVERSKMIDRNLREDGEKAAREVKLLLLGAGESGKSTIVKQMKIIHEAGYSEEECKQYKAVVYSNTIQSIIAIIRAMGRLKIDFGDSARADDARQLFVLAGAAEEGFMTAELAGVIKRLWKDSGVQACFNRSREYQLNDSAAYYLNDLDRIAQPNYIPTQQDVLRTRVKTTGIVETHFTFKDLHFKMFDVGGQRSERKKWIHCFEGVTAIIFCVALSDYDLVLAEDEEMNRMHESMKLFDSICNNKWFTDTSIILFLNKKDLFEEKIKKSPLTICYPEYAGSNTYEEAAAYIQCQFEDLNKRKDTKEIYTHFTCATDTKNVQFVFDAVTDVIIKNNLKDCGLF
Tau fibril ThT: qHTS for Inhibitors of Tau Fibril Formation, Thioflavin T Binding | hit rate 2.1% among 270,000 | recombinant tau K18 P301L, heparin-induced fibrillization, ThT fluorescence | Microtubule-associated protein tau (Homo sapiens), P10636 | Potency, µM (top dose mostly 57.4 µM), inactives show top-dose activity, negative = inhibition, actives largely listed as inhibitors; also: nearly all actives have a fitted effect of over 55% in size
Target sequence (P10636 561-689 P618L limits assumed): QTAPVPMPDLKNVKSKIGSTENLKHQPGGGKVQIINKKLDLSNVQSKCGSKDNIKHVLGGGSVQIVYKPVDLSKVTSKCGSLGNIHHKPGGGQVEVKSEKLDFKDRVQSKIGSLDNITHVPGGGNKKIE
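ThT emission at 510 nm, taken 1 hr after adding 30 uM dye, quantifies aggregates formed when 20 uM heparin acts on human tau K18 P301L for 6 hr at 37 C.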
Tau FP inhib: qHTS for Inhibitors of Tau Fibril Formation, Fluorescence Polarization; Microtubule-associated protein tau (Homo sapiens), P10636; K18 P301L tau heparin fibrillization, Alexa594 FP, 6 h; Potency, µM (top dose mostly 57.7 µM), inactives show top-dose activity, negative = inhibition, usual class: inhibitors; hit rate 0.39% among 280,000; also: nearly all actives have a fitted effect of over 55% in size
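K18 P301L tau (15 uM unlabeled/0.24 uM Alexa 594-labeled, final) + compound + heparin 20 uM final; 100 mM NaOAc pH 7; 6 hr 37 C; ThT 30 uM final added, 1 hr RT; FP ex 555/em 632 nm.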
Numbers without * were called inactive; [ ] = remark or other dose. Unless noted, calls follow the shape of the dose curve; as a rule, active = well fitted curve in the direction sought with a large enough effect; inconclusive = small, poorly fitted or top-dose-only effect, or another doubt; inactive = no such curve, though single readings can be large; an effect the other way counts as inactive or inconclusive. Unless noted, % is scaled to controls: 0 for no effect and ±100 for the full control effect; potency is read from the fitted curve at half-maximal effect.

Results for Cc1cccc(N2CCN(c3ccc(NC(=O)/C=C(/C(=O)O)c4ccccc4)cc3)CC2)c1 ?
TR SRC2 fluor cs: 9%; TRb-SRC2 inh: -10%; Tau fluor counter: inconclusive; RGS12 GoLoco inh: -14%; Tau fibril ThT: 8.9µM*; Tau FP inhib: inconclusive

How did Cc1ccc(-c2noc(CSc3nnc(C)n3-c3ccc(C)c(C)c3)n2)cc1 do in these assays?
TR SRC2 fluor cs: -10%; TRb-SRC2 inh: 1%; Tau fluor counter: -7%; Tau fibril ThT: -15%; Tau FP inhib: 1%

How did Cc1ccccc1NC(=S)NC(NC(=O)COc1ccccc1)C(Cl)(Cl)Cl (stereo unspecified) do in these assays?
TR SRC2 fluor cs: -5%; TRb-SRC2 inh: 0%; Tau fluor counter: -19%; Tau fibril ThT: 14µM*; Tau FP inhib: inconclusive

How did COc1ccc(/C=C/C(=O)NCCn2c(C)cc3ccccc32)cc1OC do in these assays?
TR SRC2 fluor cs: -3%; TRb-SRC2 inh: -5%; Tau fluor counter: inconclusive; RGS12 GoLoco inh: 1%; Tau fibril ThT: inconclusive; Tau FP inhib: -2%

What do the screens show for `O=C(Nc1ccc(Cl)c([N+](=O)[O-])c1)c1ccc(NCCCN2CCOCC2)c([N+](=O)[O-])c1`?
TR SRC2 fluor cs: 0%; TRb-SRC2 inh: -11%; Tau fluor counter: -28%; RGS12 GoLoco inh: 3%; Tau fibril ThT: 2.5µM*; Tau FP inhib: -16%

What do the screens show for `O=C(Nc1ccc(Cl)cc1)NC1CCCc2ccccc21` (stereo unspecified)?
TR SRC2 fluor cs: -3%; TRb-SRC2 inh: -16%; Tau fluor counter: -15%; RGS12 GoLoco inh: 4%; Tau fibril ThT: -8%; Tau FP inhib: -15%

What do the screens show for `COc1ccc(NC(=O)c2ccc(NCCCN3CCOCC3)c([N+](=O)[O-])c2)cc1`?
TR SRC2 fluor cs: -8%; TRb-SRC2 inh: -18%; Tau fluor counter: -21%; RGS12 GoLoco inh: 7%; Tau fibril ThT: 16µM*; Tau FP inhib: 13%

What do the screens show for `C[C@]12C[C@H](O)CC(CO)(CO)C1[C@H](O)C[C@@]13CC4[C@@H](CC12)[C@@]4(C)C3` (stereo partly specified)?
TR SRC2 fluor cs: -1%; TRb-SRC2 inh: -6%; Tau fluor counter: -3%; RGS12 GoLoco inh: 4%; Tau fibril ThT: -2%; Tau FP inhib: 0%

Results for COC(=O)C1=C(C(=O)OC)[C@@H]2N(Cc3ccccc3)c3ccccc3[C@@]23C[C@@H](C(=O)OC)N(S(=O)(=O)c2ccc([N+](=O)[O-])cc2)C3=N1 ?
TR SRC2 fluor cs: -2%[11.2 µM]; TRb-SRC2 inh: 1%[11.2 µM]; Tau fluor counter: -7%[11.6 µM]; RGS12 GoLoco inh: 4%[14.2 µM]; Tau fibril ThT: 2%[11.5 µM]; Tau FP inhib: inconclusive

How did O=C(N/N=C/c1ccc(-c2ccc([N+](=O)[O-])cc2)o1)C(O)c1ccccc1 (stereo unspecified) do in these assays?
TR SRC2 fluor cs: -7%; TRb-SRC2 inh: -13%; Tau fluor counter: inconclusive; RGS12 GoLoco inh: 11%; Tau fibril ThT: 16µM*; Tau FP inhib: 6%

What do the screens show for `Cc1ccc(S(=O)(=O)N[C@H]2COC(=O)C/C=C\[C@@H](C)COC(=O)C/C=C\[C@@H]2C)cc1`?
TR SRC2 fluor cs: 2%[11.2 µM]; TRb-SRC2 inh: 4%[11.2 µM]; Tau fluor counter: -9%[11.6 µM]; Tau fibril ThT: -7%[11.5 µM]; Tau FP inhib: -2%[11.6 µM]

How did O=C(O)CC/C(=C\c1ccc(N2CCOCC2)c([N+](=O)[O-])c1)c1nc2ccccc2s1 do in these assays?
TR SRC2 fluor cs: -3%; TRb-SRC2 inh: 2%; Tau fluor counter: -12%; RGS12 GoLoco inh: 9%; Tau fibril ThT: 7.9µM*; Tau FP inhib: -3%

Results for O=c1oc2ccccc2cc1-c1nc2ccccc2o1 ?
TR SRC2 fluor cs: -7%; TRb-SRC2 inh: 8%; Tau fluor counter: -7%; RGS12 GoLoco inh: 7%; Tau fibril ThT: inconclusive; Tau FP inhib: 2%

Results for COCCn1c(=O)c(C)nc2cnc(N3CCN(C)CC3)nc21 ?
RGS12 GoLoco inh: 7%

How did COc1ncc2nc(-c3ccccc3)c(=O)n(C3CC3)c2n1 do in these assays?
RGS12 GoLoco inh: 5%

What do the screens show for `Cc1cc2cc(CNS(=O)(=O)c3ccc4ccccc4c3)ccc2n1C`?
TR SRC2 fluor cs: 45µM*[fluorescent]; TRb-SRC2 inh: 45µM*; Tau fluor counter: 6%; RGS12 GoLoco inh: -62%; Tau fibril ThT: inconclusive; Tau FP inhib: -12%

How did CC(C)(C)NC(=S)N/N=C\c1ccc(-c2ccc([N+](=O)[O-])cc2)o1 do in these assays?
TR SRC2 fluor cs: -3%; TRb-SRC2 inh: -2%; Tau fluor counter: inconclusive; RGS12 GoLoco inh: 20%; Tau fibril ThT: 7.1µM*; Tau FP inhib: 12%

How did O=C(/C=C\c1ccco1)NC(=S)Nc1ccccc1O do in these assays?
TR SRC2 fluor cs: -4%; TRb-SRC2 inh: -12%; Tau fluor counter: inconclusive; RGS12 GoLoco inh: 8%; Tau fibril ThT: 20µM*; Tau FP inhib: -16%

What do the screens show for `CC(C)c1nc(N(C)S(C)(=O)=O)nc(-c2ccc(F)cc2)c1/C=C/C(O)CC(O)CC(=O)O` (stereo unspecified)?
TR SRC2 fluor cs: 0%; TRb-SRC2 inh: -5%; Tau fluor counter: -4%; RGS12 GoLoco inh: 1%; Tau fibril ThT: 1%; Tau FP inhib: 5%

Results for COc1ccc2c(c1OC)C(=O)N1c3ccccc3N=C(c3ccc([N+](=O)[O-])cc3)CC21 (stereo unspecified) ?
TR SRC2 fluor cs: -67%; TRb-SRC2 inh: -12%; Tau fluor counter: -26%; RGS12 GoLoco inh: -7%; Tau fibril ThT: 20µM*; Tau FP inhib: inconclusive

Results for CN=c1scc(C)n1/N=C/c1ccc(O)cc1 ?
TR SRC2 fluor cs: -2%; TRb-SRC2 inh: -10%; Tau fluor counter: -25%; RGS12 GoLoco inh: 1%; Tau fibril ThT: inconclusive; Tau FP inhib: 10%

What do the screens show for `C[C@H](Br)C(=O)Nc1ccc(C(=O)O)c(O)c1`?
RGS12 GoLoco inh: 0%[14.2 µM]

How did Cc1cccc2cc(C(c3nnnn3CC3CCCO3)N3CCc4ccccc4C3)c(=O)[nH]c12 (stereo unspecified) do in these assays?
TR SRC2 fluor cs: 3%; TRb-SRC2 inh: 3%; Tau fluor counter: -1%; RGS12 GoLoco inh: 7%; Tau fibril ThT: inconclusive; Tau FP inhib: -4%

How did C/C=C(\C)C(=O)NCCN1C2=NC[C@@H](Cc3ccccc3)N2C[C@H]1Cc1ccc(O)cc1 do in these assays?
TR SRC2 fluor cs: 1%; TRb-SRC2 inh: -4%; Tau fluor counter: 2%; RGS12 GoLoco inh: 5%; Tau fibril ThT: -2%; Tau FP inhib: 11%

How did Oc1c(Br)cc(Br)cc1CN(Cc1cc(Br)cc(Br)c1O)C1CCCCC1 do in these assays?
RGS12 GoLoco inh: 0%[14.2 µM]

Compound activity as filed in PubChem BioAssay.
